Assay [1] relates to PRMT1 (protein arginine N-methyltransferase 1). The experiment in a line: small molecules binding arginine methyltransferase PRMT1 – biochemical, small-molecule microarray, 635 nm fluorescence, primary screen (AID 1088).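 Note: binding of Prmt1 protein to compounds spotted on small-molecule microarray slides.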 The note with it: higher = more signal.
Assay [2] can be described thus: growth effects on S. cerevisiae YJM789 – YJM789 clinical isolate, OD600, 24 h, basal, primary screen (AID 1089).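 Note: growth of clinical yeast isolate S. cerevisiae YJM 789 seeded 1000 cells per well; test concentration not given here.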 The note with it: higher = more signal, called active from +8 up or from −8 down.
Assay [3] in a line: S. pombe growth modifiers, basal conditions – strain 972, OD600, 24 h, no modulator, primary screen (AID 1090).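 Note: basal condition with compound alone and no growth modifier present; test concentration not given here.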 The note with it: S. pombe 972 growth, higher = more signal, called active from +8 up or from −8 down.
Assay [4] in a line: budding yeast growth modifiers under rapamycin – strain BY4716, OD600, 96 h, primary screen (AID 1091). Note: test concentration not given here. The note with it: S. cerevisiae BY4716 + rapamycin, higher = more signal, called active from +8 up or from −8 down.
Assay [5] concerns the target Torsin-1A-interacting protein 2 (Homo sapiens) (UniProt Q8NFQ8). The experiment in a line: small molecules binding lysate-expressed LULL1 – cell lysate, human LULL1 lysate, 635/667 nm fluorescence, primary screen (AID 1092).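 Note: probe is lysate of COS7 cells overexpressing human LULL1; score merges per-feature 667 nm fluorescence with signal-to-noise.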 To be noted: small-molecule microarray, hLULL1 lysate binding, 635 nm fluorescence; higher = more signal.
Assay [6] can be described thus: optical density change of DRC41 E. coli – strain DRC41, OD650, 24 h, E. coli filamentation project, primary screen (AID 1093).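 Note: MC1000 strain lacking acrAB efflux and sulA so SOS filamentation is blocked; test concentration not given here.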 To be noted: E. coli DRC41 growth, higher = more signal, called active from +8 up or from −8 down.
Assay [7] can be described thus: probe aLefty2 binding to arrayed compounds – biochemical, biotinylated probe, 635/667 nm fluorescence, primary screen (AID 1094).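 Note: score merges spot fluorescence near 667 nm with spot signal-to-noise ratio.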 To be noted: small-molecule microarray, higher = more signal.
For assay [8], the system named is Noggin (protein binding on small-molecule microarray). The assay can be described thus: small molecules binding Noggin protein – biochemical, 635/667 nm fluorescence, primary screen (AID 1095).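 Note: score merges 667 nm feature fluorescence with signal to noise over triplicate slides.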 The note with it: 635 nm fluorescence, higher = more signal.
Assay [9] deals with Neurogenic locus notch homolog protein 3 (Homo sapiens) (UniProt Q9UM47). The experiment in a line: small molecules binding NOTCH3 protein – biochemical, 635/667 nm fluorescence, primary screen (AID 1096). To be noted: small-molecule microarray, 635 nm fluorescence, higher = more signal.
Sequence of Neurogenic locus notch homolog protein 3 (Homo sapiens) (Q9UM47 whole entry, looked up): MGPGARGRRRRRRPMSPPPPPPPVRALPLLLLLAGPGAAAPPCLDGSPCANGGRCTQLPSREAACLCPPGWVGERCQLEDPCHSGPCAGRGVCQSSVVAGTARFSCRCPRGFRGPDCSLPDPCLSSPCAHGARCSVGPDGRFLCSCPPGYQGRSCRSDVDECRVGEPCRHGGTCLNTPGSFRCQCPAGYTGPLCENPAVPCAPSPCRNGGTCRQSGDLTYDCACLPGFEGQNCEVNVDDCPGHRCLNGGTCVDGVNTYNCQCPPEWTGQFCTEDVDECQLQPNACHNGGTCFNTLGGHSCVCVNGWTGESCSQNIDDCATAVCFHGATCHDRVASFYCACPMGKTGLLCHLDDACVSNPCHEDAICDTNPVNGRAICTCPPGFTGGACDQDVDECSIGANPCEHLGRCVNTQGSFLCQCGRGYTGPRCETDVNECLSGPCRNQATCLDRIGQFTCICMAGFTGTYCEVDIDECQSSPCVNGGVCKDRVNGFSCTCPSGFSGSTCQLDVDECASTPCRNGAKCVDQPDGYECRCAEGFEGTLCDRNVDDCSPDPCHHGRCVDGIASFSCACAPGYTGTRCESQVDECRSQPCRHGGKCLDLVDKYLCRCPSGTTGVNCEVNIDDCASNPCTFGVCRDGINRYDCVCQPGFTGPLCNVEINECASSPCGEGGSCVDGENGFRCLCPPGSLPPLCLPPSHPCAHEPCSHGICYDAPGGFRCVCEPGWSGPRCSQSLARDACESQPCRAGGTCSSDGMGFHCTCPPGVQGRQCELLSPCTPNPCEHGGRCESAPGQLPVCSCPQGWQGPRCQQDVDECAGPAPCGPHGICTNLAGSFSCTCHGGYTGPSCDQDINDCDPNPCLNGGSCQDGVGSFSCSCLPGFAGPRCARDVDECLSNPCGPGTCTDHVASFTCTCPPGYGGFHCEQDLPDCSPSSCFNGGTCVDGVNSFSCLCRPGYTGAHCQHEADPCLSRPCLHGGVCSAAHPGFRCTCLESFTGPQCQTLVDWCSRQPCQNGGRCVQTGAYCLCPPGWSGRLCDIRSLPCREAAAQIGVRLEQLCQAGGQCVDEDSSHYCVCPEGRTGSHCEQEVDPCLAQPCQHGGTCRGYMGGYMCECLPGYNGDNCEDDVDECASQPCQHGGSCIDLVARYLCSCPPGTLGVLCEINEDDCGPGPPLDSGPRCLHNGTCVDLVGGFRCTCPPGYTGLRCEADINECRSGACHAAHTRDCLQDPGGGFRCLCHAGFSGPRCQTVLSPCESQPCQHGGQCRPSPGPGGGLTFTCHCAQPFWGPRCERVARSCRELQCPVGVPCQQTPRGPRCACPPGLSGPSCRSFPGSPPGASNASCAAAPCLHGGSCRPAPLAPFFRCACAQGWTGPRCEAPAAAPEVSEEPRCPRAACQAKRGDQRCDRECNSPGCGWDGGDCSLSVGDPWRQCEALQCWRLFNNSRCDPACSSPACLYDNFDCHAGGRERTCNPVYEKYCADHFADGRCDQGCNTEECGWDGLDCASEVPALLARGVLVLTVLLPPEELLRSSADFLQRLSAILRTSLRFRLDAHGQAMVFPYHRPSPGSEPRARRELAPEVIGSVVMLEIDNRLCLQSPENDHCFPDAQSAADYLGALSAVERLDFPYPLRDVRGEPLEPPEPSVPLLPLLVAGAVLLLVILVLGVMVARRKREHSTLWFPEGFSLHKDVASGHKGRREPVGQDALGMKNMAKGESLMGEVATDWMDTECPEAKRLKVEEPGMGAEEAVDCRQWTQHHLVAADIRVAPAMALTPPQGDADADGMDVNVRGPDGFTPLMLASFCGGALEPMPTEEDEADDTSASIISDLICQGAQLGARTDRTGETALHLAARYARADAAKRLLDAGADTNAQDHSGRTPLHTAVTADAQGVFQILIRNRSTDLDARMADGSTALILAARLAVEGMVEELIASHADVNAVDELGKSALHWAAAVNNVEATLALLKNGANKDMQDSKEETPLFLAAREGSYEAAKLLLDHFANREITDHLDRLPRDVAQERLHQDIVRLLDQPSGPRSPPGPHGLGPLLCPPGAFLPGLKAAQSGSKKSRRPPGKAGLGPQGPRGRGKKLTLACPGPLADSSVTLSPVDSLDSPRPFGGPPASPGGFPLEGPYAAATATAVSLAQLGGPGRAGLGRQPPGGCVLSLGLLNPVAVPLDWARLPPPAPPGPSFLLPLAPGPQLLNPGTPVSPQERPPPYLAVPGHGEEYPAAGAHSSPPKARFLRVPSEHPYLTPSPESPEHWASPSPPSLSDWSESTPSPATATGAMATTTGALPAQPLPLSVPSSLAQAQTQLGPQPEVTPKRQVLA
A short description of assay [10]: probe aEGFR binding to arrayed compounds – biochemical, biotinylated probe, 635/667 nm fluorescence, primary screen (AID 1097).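 Note: probe is a biotinylated anti-EGFR antibody binding compounds printed on slides; score combines fluorescence near 667 nm and signal to noise of each spot.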 The note with it: small-molecule microarray, higher = more signal.
Assay [11] deals with Plasmodium falciparum Sir2 (PF13_0152, Sir2A). The assay can be described thus: Plasmodium falciparum Sir2A binding compounds – biochemical, small-molecule microarray, 635 nm fluorescence, primary screen (AID 1098).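 Note: score merges spot fluorescence intensity with its signal-to-noise ratio.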 The note with it: fluorescence 635 nm, higher = more signal.
The nature of assay [12]: probe aDKK1 binding to arrayed compounds – biochemical, biotinylated probe, 635/667 nm fluorescence, primary screen (AID 1099).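 Note: score merges 667nm spot fluorescence with signal to noise across triplicate slides; reference of the scale not given here.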 To be noted: small-molecule microarray, higher = more signal.
Assay [13] is described as follows: probe aCHRDL2 binding to arrayed compounds – biochemical, biotinylated probe, 635/667 nm fluorescence, primary screen (AID 1100). The note with it: small-molecule microarray, higher = more signal.
The nature of assay [14]: change in splice reporter luminescence, either direction, cell-based, HEK293, spliceosome inhibition project, primary screen (AID 1101).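 Note: HEK293 cells carrying a splicing-competent luciferase reporter gene; test concentration not given here.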 To be noted: HEK293 splicing luciferase reporter, 24 h, higher = more signal, called active from +8 up or from −8 down. For orientation: In a reporter assay the amount or activity of a reporter protein is the signal.
Assay [15] deals with Fibroblast growth factor 10 (Homo sapiens) (UniProt O15520). The assay can be described thus: compounds binding fibroblast growth factor 10 – biochemical, small-molecule microarray, 635 nm fluorescence, primary screen (AID 1102). The note with it: FGF10 binding, fluorescence 635 nm, higher = more signal.
Sequence of Fibroblast growth factor 10 (Homo sapiens) (O15520 whole entry, looked up): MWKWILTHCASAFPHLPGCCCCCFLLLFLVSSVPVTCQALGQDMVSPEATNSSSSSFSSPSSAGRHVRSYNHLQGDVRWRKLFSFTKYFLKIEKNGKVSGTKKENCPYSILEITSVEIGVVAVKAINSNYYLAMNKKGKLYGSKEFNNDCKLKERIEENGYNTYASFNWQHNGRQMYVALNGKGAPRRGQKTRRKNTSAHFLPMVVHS
Assay [16] deals with glycogen synthase kinase-3 (GSK3A per assay name; protocol says GSK3B). The experiment in a line: compounds binding glycogen synthase kinase-3 – biochemical, small-molecule microarray, 635 nm fluorescence, GSK3A, primary screen (AID 1103). Note: the record names both GSK3A and GSK3B. To be noted: fluorescence 635 nm, higher = more signal.
Assay [17] has as its target Epidermal growth factor receptor (Homo sapiens) (UniProt P00533). The experiment in a line: compounds binding epidermal growth factor receptor – biochemical, small-molecule microarray, 635 nm fluorescence, primary screen (AID 1104).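 Note: score merges 667 nm emission intensity with spot signal to noise over triplicate slides.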 The note with it: EGFR binding, higher = more signal.
Assay [18] has as its target Follistatin-related protein 3 (Homo sapiens) (UniProt O95633). The assay can be described thus: compounds binding follistatin-related protein 3 – biochemical, small-molecule microarray, 635 nm fluorescence, primary screen (AID 1105).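 Note: score merges emission near 667 nm and signal to noise per printed spot across three slides.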 The note with it: FSTL3 binding, higher = more signal.
For assay [19], the target named is Dickkopf-related protein 1 (Homo sapiens) (UniProt O94907). The assay can be described thus: small molecules binding DKK1 protein – biochemical, small-molecule microarray, 635 nm fluorescence scan, primary screen (AID 1106).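 Note: score merges emission near 667 nm with signal to noise over three replicate slides.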 The note with it: higher = more signal.
Sequence of Dickkopf-related protein 1 (Homo sapiens) (O94907 whole entry, looked up): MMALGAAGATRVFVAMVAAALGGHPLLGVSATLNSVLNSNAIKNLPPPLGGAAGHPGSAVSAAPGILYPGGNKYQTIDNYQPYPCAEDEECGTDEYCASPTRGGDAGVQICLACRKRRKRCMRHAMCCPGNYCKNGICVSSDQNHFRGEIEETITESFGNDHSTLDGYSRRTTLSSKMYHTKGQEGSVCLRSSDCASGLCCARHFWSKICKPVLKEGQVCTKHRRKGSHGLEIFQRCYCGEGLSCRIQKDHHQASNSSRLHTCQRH
Assay [20] relates to Inhibin beta A chain (activin A). The experiment in a line: small molecules binding activin A – biochemical, small-molecule microarray, 635 nm fluorescence scan, primary screen (AID 1107).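 Note: mouse activin A protein probed at 4.33 µg/mL on printed slides; score merges bound-protein fluorescence near 667 nm with spot signal-to-noise.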 The note with it: INHBA, higher = more signal.

Calls of active or inactive are those of the source.

Sequence of Torsin-1A-interacting protein 2 (Homo sapiens) (Q8NFQ8 whole entry, looked up): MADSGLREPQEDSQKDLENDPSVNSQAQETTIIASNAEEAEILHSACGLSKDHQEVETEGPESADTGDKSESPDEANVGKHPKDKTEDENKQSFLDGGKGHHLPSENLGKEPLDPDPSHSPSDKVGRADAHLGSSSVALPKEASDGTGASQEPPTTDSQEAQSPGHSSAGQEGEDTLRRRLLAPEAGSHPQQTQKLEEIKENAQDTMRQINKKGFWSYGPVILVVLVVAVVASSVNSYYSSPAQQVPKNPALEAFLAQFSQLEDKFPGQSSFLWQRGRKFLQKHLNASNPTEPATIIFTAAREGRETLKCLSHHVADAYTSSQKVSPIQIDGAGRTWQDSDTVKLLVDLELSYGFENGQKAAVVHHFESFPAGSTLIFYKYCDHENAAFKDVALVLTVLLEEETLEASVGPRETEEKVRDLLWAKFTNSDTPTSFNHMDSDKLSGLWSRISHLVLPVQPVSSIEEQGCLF
Sequence of Follistatin-related protein 3 (Homo sapiens) (O95633 whole entry, looked up): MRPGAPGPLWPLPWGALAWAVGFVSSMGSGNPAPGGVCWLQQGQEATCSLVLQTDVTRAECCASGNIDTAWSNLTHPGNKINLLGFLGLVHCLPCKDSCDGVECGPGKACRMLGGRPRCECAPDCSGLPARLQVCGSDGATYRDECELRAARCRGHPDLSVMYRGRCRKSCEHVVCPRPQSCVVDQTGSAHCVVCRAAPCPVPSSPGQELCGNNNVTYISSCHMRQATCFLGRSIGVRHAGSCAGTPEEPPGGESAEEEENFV
Sequence of Epidermal growth factor receptor (Homo sapiens) (P00533 whole entry, looked up): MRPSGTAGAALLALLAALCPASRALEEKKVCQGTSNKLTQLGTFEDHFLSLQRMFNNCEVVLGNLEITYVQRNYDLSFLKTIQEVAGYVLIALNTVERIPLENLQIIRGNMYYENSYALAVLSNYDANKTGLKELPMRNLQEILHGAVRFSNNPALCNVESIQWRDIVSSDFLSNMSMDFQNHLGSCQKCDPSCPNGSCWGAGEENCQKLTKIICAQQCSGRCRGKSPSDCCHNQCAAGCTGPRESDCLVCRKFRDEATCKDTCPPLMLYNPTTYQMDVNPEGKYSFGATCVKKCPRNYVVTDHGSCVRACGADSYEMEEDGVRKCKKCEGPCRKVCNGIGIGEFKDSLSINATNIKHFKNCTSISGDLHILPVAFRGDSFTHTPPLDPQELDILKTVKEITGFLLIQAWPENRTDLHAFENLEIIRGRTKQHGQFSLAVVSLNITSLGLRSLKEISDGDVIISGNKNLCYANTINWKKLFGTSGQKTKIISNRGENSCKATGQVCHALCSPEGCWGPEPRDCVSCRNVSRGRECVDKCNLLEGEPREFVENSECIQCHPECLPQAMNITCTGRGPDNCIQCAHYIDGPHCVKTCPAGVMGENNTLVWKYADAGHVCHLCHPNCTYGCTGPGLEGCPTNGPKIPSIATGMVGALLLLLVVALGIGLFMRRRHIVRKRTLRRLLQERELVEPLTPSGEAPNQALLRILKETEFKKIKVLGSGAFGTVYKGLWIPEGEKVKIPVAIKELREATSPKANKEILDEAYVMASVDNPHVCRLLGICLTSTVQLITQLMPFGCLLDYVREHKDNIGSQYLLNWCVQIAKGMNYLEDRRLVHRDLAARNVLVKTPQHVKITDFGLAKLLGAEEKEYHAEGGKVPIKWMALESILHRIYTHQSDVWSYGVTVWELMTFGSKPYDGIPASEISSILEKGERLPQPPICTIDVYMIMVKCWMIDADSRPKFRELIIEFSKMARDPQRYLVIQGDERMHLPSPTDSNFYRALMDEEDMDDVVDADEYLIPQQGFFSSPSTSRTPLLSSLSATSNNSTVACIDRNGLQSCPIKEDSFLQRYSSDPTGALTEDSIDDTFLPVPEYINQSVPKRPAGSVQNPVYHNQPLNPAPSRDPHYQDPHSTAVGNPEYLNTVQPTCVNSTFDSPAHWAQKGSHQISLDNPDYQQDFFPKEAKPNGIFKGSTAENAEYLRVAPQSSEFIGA

For `O=C(CS)NCCCCCNC(=O)[C@H]1C[C@H]2C(=O)N[C@@H](Cc3ccccc3)C(=O)N2[C@H]1c1ccc(O)cc1`, the composite z-score in assay [1] is 1.54; in assay [5] it was 2.18; in assay [7], -0.107; in assay [8], 1.48; in assay [9], 0.781; in assay [10] it was 0.178. Moreover, the composite z-score was 1.26 in assay [11]; 0.27 in [12]; 0.299 in [13]; 0.702 in assay [15]; 1.29 in [16]; 0.957 in [17]. The composite z-score was determined as 0.566 in assay [18], 1.25 in assay [19] and 0.456 in assay [20]. The z-score was 0.662 (inactive) in assay [2]; -0.982 (inactive) in assay [3]; 1.86 (inactive) in assay [4]; 1.12 (inactive) in [6]; -0.876 (inactive) in assay [14].

In the case of `Cc1ccc(S[C@]2(C(=O)NC3CC3)CC(=O)N(Cc3cc(C(F)(F)F)cc(C(F)(F)F)c3)[C@@H]2c2ccc(CO)cc2)cc1`, the composite z-score in assay [1] is 1.55; in assay [5], 2.27; in assay [7] it was -0.213; in assay [8] it was 0.756; in [9] it was 0.58; in assay [10], -0.0772. Further, the composite z-score is 0.259 in [11]; -0.212 in assay [12]; 0.0275 in assay [13]; 0.295 in [15]; 0.57 in assay [16]; 0.196 in assay [17]. Besides, the results for the composite z-score in [18], in assay [19] and in assay [20] were 0.811, 0.245 and 0.709, respectively. Also, the z-score in assay [2] is -1.18 (inactive); in [3], -1.51 (inactive); in assay [4], -2.53 (inactive); in assay [6] it was -0.83 (inactive); in assay [14] it was 0.434 (inactive).

For `CC(=O)NCCCC[C@@H]1NC(=O)[C@H]2C[C@@H](C(=O)NCCCCCCN(C)C)[C@@H](c3ccc(O)cc3)N2C1=O`, the composite z-score is 1.54 in assay [1]; 2.97 in assay [5]; -0.0391 in [7]; 1.71 in assay [8]; 0.989 in assay [9]; 0.0122 in assay [10]. The composite z-score is 1.04 in [11]; -0.124 in assay [12]; 0.0091 in assay [13]; 0.815 in assay [15]; 1.35 in assay [16]; 0.851 in [17]. Also, the values for the composite z-score in assay [18], in assay [19] and in assay [20] were 1.55, 1.14 and 0.775, respectively. For the same compound, the z-score in [2] is -0.139 (inactive); in assay [3], -0.566 (inactive); in assay [4] it was 0.613 (inactive); in assay [6], -0.179 (inactive); in assay [14], -0.808 (inactive).

Turning to `CO[C@H]1COC(=O)[C@H](Cc2ccccc2)NC(=O)CC=C[C@@H](C)[C@H](OC)COC(=O)CC=C[C@@H]1C`, the composite z-score in assay [1] is -0.141; in assay [5], 0.239; in assay [7] it was -0.152; in assay [8] it was 0.344; in [9], 0.717; in [10] it was 0.0875. The composite z-score is 0.143 in assay [11]; 0.077 in assay [12]; -0.473 in [13]; 0.323 in assay [15]; 0.418 in [16]; 0.44 in assay [17]. Besides, the composite z-score is 0.532 in assay [18], 0.898 in [19] and -0.405 in assay [20]. Moreover, the z-score in assay [2] was -0.39 (inactive); in assay [3], -1.44 (inactive); in assay [4] it was -0.617 (inactive); in assay [6] it was 0.296 (inactive); in assay [14], -0.875 (inactive).

Turning to `CCC(=O)[C@]12O[C@@]3([C@@H]4C(=O)OCC[C@@H]41)N(Cc1ccccc1)C(C)=C(C(=O)OC)[C@@H](c1ccccc1)N3C2=O`, the composite z-score in [1] was 0.131; in [5], -0.417; in assay [7], -0.143; in assay [8], -1.66; in assay [9], -0.406; in assay [10], -0.246. The composite z-score is 0.401 in assay [11]; -0.393 in [12]; -0.314 in assay [13]; 0.0848 in assay [15]; -0.588 in [16]; -0.0835 in [17]. For the same compound, the composite z-score was -0.782 in assay [18], -0.0297 in assay [19] and 1.47 in assay [20]. Besides, the z-score was -0.641 (inactive) in assay [2]; -1.16 (inactive) in [3]; -1.17 (inactive) in assay [4]; 0.151 (inactive) in assay [6]; -1.15 (inactive) in [14].

The values above are taken from PubChem BioAssay.
